APOBEC3G inh: blocks human APOBEC3G single-stranded DNA deamination | Q9HC16 | recombinant A3G, ssDNA deamination FAM/TAMRA fluorescence | inhibition, % at 20 µM | hit rate 0.28% among 330,000 | AID 493012;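 active = inhibition of at least 40% at 20 µM, with no more than 30% in the related APOBEC3A deaminase screen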;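 also: plate controls were DMSO wells with A3G for no effect and wells lacking A3G enzyme for full effect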
ADAM10 inh: inhibits human ADAM10 | inhibition, % at 7 µM | hit rate 0.62% among 370,000 | O14672 | recombinant ADAM10, EDANS/DABCYL FRET peptide cleavage, 3 h;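 active = inhibition above a per-campaign cutoff equal to the mean of compounds falling between control-based bounds plus 3 SD, cut at about 20% in these data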;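 also: 0% = DMSO wells while the 100% control is not disclosed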
NRP1-CendR mod: NRP-1/CendR interaction modulation; O14786; FAM-RPARPAR peptide binding to NRP-1, fluorescence polarization; inhibition, % at 25 µM; hit rate 0.85% among 360,000;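 active = inhibition or corrected inhibition above about 18%, plus a signal ratio from 0.5 to 1.5, limit read from the data, passing the limit was not always enough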
Target sequence (O14786 whole entry, looked up): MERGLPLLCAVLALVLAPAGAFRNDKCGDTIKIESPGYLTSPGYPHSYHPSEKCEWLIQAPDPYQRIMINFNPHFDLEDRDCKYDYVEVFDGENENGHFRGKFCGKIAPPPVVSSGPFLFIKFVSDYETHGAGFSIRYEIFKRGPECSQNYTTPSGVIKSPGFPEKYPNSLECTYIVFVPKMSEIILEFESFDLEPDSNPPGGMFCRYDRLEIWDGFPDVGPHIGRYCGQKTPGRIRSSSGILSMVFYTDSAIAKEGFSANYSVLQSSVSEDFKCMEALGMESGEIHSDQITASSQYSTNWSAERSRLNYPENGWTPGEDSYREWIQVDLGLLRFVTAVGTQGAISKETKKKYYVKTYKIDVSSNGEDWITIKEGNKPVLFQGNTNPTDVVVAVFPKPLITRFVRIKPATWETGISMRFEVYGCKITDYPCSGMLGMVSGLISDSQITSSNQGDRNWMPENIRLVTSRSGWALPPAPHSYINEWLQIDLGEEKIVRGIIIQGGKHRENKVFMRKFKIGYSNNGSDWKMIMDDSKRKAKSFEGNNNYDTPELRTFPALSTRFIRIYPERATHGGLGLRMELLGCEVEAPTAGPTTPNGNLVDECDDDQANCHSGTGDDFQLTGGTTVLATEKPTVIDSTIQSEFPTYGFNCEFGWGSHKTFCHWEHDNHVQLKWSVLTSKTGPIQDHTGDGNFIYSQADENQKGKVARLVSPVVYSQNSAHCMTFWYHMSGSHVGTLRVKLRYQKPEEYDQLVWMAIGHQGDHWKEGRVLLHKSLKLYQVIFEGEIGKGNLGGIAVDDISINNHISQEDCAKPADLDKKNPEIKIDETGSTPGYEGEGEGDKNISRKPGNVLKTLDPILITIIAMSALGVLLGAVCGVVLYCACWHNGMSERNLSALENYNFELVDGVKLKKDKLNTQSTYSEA
APOBEC3A inh: blocks human APOBEC3A ssDNA deamination; P31941; hit rate 0.41% among 330,000; recombinant A3A, FAM/TAMRA ssDNA deamination fluorescence; inhibition, % at 20 µM; AID 493011;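 active = at least 40% inhibition at 20 µM here, with at most 30% in a related deaminase screen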;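 also: plate controls were A3A with DMSO for no effect and wells lacking A3A enzyme for full effect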
ADAM17 inh: inhibits human ADAM17; P78536; recombinant ADAM17, EDANS/DABCYL FRET peptide cleavage; inhibition, % at 6.95 µM; hit rate 0.83% among 370,000; AID 720648;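 active = inhibition above the mean of compounds lying between control limits plus 3 SD, set per campaign, cut at about 8.5% in these data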;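 also: 0% = DMSO-only wells as the low control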
ADAM10 ctr: inhibits human ADAM10 in ADAM17 exosite counter-screen; shares compounds with ADAM17 inh; inhibition, % at 6.95 µM; recombinant ADAM10, EDANS/DABCYL FRET peptide cleavage, 3 h; hit rate 47% among 2,900; AID 743256;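 active = mean inhibition over the triplicate runs exceeds the activity threshold set in the earlier primary screen, cut at about 20% in these data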;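 also: 0% = DMSO wells and 100% = marimastat wells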
ADAM17 confirm: confirmation of inhibitors of human ADAM17; shares compounds with ADAM17 inh; recombinant ADAM17, EDANS/DABCYL QFRET peptide cleavage; inhibition, % at 6.95 µM; hit rate 65% among 2,900; AID 743257;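 active = mean inhibition across replicates above the hit cutoff set in the primary screen, cut at about 8.5% in these data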;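 also: 0% = DMSO wells and 100% = marimastat wells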
Numbers without * were called inactive; / = no result shown. Rows were chosen to be rich in hits. Some 2.4% of all compounds tested hit in one or more screens of this group.

SMILES | APOBEC3G inh | ADAM10 inh | NRP1-CendR mod | APOBEC3A inh | ADAM17 inh | ADAM10 ctr | ADAM17 confirm
COc1ccc(C(=O)COC(=O)C(CCCCN2C(=O)C3C4C=CC(C4)C3C2=O)N2C(=O)C3C4C=CC(C4)C3C2=O)cc1 (centres undefined) | 1 | 8 | -4 | -3 | 9.3* | -3 | 5
CCOc1ccc(NC(=O)c2ccc(NS(=O)(=O)c3cccc4cccnc34)cc2)cc1 | / | 0 | 2 | / | 0 | / | /
CN1C(c2ccccc2)CC2CN(c3ccccc3)C(=O)C21 (centres undefined) | / | -1 | / | / | -1 | / | /
O=C(COC(=O)c1ccc(Br)o1)Nc1cccc(S(=O)(=O)N2CCCCCC2)c1 | 0 | 12 | 4 | 3 | 9.8* | 26* | 15*
Cc1cc(C(=O)Nn2c(-c3ccc(Br)cc3)nc3ccccc3c2=O)ccc1[N+](=O)[O-] | -5 | 14 | 1 | -7 | 8.9* | 24* | 12*
NC(=O)CNCCC(c1ccccc1)c1ccccc1 | -4 | 11 | -1 | -2 | 9.8* | -2 | 0
Cc1cccc(C(=O)Nc2cccc(OC(=O)c3cccc(C)c3)c2)c1 | -2 | 11 | 7 | 3 | 10* | 30* | 17*
COc1ccc(CCN2CCC(CN3C(=S)NC[C@@H]3Cc3ccccc3)CC2)cc1OC | / | -1 | / | / | -7 | / | /
CC(C)C[C@H](CO)N(Cc1ccccc1)S(=O)(=O)N(Cc1ccccc1)[C@@H](CO)CC(C)C | -3 | -3 | -1 | -2 | 13* | 47* | 26*
Cc1cccc(OCCC(=O)Nc2ccc(C)c(S(=O)(=O)N3CCCCC3)c2)c1 | / | 26* | 0 | / | 14* | 36* | 18*
O=S(=O)(NCc1cccs1)c1ccc(Br)cc1 | -5 | 2 | 13 | -4 | 2 | / | /
Cc1ccc(N=C2NC(=O)/C(=C\c3ccsc3)S2)c(C)c1 | -9 | 11 | 26* | 1 | 8.8* | 32* | 20*
CCOc1cccc(-c2nnc3n2N=C(c2ccc(OC)cc2)CS3)c1 | / | 6 | / | / | 4 | / | /
CC(=O)Oc1ccc([N+](=O)[O-])cc1N1C(=O)c2ccccc2C1=O | 1 | 6 | 8 | 2 | 9.8* | 23* | 13*
Cc1ccccc1NC(=O)OC1CC2CC1[C@H]1CCCCN1[C@H]2Cc1ccccc1 (some centres undefined) | / | -8 | / | / | -2 | / | /
N=C(N)SCc1ccccc1Cl | -9 | -4 | 5 | -3 | 9.4* | 8 | 4
CC(=O)c1ccccc1OCC(=O)Nc1cccc(S(=O)(=O)N2CCCC2)c1 | / | -11 | 0 | / | 9.3* | 10 | 4
Cc1ccc(NC(CNS(=O)(=O)c2ccc(Cl)cc2)c2ccccc2)cc1 (centres undefined) | -3 | 15 | 6 | 1 | 13* | 31* | 15*
Cc1ccc(SCC(=O)OCC(=O)NCc2ccco2)cc1 | -5 | -4 | -4 | -1 | 9.2* | 8 | 4
COc1ccc(C(=O)NC(=S)Nc2ccc(N3CCCC3)cc2)cc1 | -7 | -8 | 4 | -5 | -1 | / | /
CC(C)(C)S(=O)N1C[C@@H]2CC(=O)C(c3ccccc3)=C2[C@H]1CCO (some centres undefined) | / | -14 | / | / | 0 | / | /
Cc1ccc(S(=O)(=O)N2CCOC2CNC(=O)C(=O)NCCCc2ccccc2)cc1 (centres undefined) | -3 | -1 | 6 | -3 | 9.3* | 22* | 21*
Cc1ccc(C)c(C(=O)OCC(=O)Nc2cccc(S(=O)(=O)N3CCCCC3)c2)c1 | -6 | 8 | 12 | -4 | 12* | 32* | 19*
COCC(=O)N1CCC(C(=O)NC2CCCc3ccccc32)CC1 (centres undefined) | / | 0 | / | / | 1 | / | /
CC(C)(C)C(=O)OC12CCCN(C1)/C(=C/c1cccc(Cl)c1)C2 (centres undefined) | / | 3 | / | / | 3 | / | /
SMILES | APOBEC3G inh | ADAM10 inh | NRP1-CendR mod | APOBEC3A inh | ADAM17 inh | ADAM10 ctr | ADAM17 confirm
C=CC[C@H]1CC(C)=C[C@H](CC=C)N1C(=O)c1cc(COc2ccccc2SC)on1 | -5 | 13 | 2 | 0 | 9.4* | 29* | 14*
COc1cccc(CNC(=O)[C@H]2CCCN2C(=O)[C@H]2CCCN2C(=O)c2ccc(F)c(C(F)(F)F)c2)c1 | / | -2 | / | / | -6 | / | /
COc1cc(/C=N\NC(=O)c2ccccc2F)ccc1Oc1ccc([N+](=O)[O-])cn1 | -6 | 15 | 5 | -1 | 10.0* | 6 | 7
O=C(CCS(=O)(=O)c1ccccc1)Nc1cc(Cl)ccc1F | / | 2 | / | / | 2 | / | /
CCOc1ccc(CCN2C(=S)N([C@@H](Cc3ccc(O)cc3)CN3CCCC3CN3C(=S)NC[C@@H]3Cc3ccc(O)cc3)C[C@@H]2CC(C)C)cc1 (some centres undefined) | / | 9 | 10 | / | 8.9* | 26* | 16*
C[C@H]1CN([C@@H](C)CO)C(=O)Cc2cc(NC(=O)CCC(F)(F)F)ccc2O[C@H]1CN(C)S(C)(=O)=O | 12 | 5 | 18 | 3 | 0 | / | /
FC(F)(F)Oc1cccc(Cn2ccc3ccc(-c4ccc5ccn(Cc6ccccc6)c5c4)cc32)c1 | / | -46 | / | / | -16 | / | /
O=C(COC(=O)c1cccc(S(=O)(=O)N2CCCCC2)c1)NCc1ccccc1 | -2 | -1 | 5 | 0 | -6 | / | /
CCC(=O)Nc1ccc(Cl)cc1C(=O)c1ccc[nH]1 | / | -6 | / | / | -8 | / | /
COC(=O)C1=C(C)N(C)C(=NCC2CC2)NC1c1ccccc1 (centres undefined) | / | -1 | / | / | -3 | / | /
CCN(CC)c1ccc(NC(=O)/C=C/c2cc(Br)ccc2OC)cc1 | -5 | 12 | -13 | -9 | 10* | 27* | 20*
Cc1ccc(O)c(Cc2cc(C)cc(Cc3cc(C)ccc3O)c2O)c1 | / | 11 | 2 | / | 9.4* | 30* | 14*
COc1ccc(C2c3c(-c4ccccc4O)n[nH]c3C(=O)N2Cc2ccco2)cc1 (centres undefined) | -4 | 16 | 5 | 0 | 8 | / | /
CCOc1cc(/C=N/NC(=O)COc2ccc(Cl)cc2)ccc1OS(=O)(=O)c1ccccc1 | -8 | 18 | 2 | -4 | 14* | 37* | 17*
NC(=O)COC(=O)CC(c1ccccc1)c1ccccc1 | -5 | 1 | -4 | -1 | -2 | / | /
COc1ccc(S[C@]2(C(=O)N3CCOCC3)CC(=O)N[C@@H]2c2ccc(OC)cc2)cc1 | / | 4 | / | / | -2 | / | /
CN(C)S(=O)(=O)c1cccc(NC(=O)Cn2cc(C(F)(F)F)cc(Cl)c2=O)c1 | -16 | -5 | 9 | 0 | 3 | / | /
COc1ccc(CN(C(=O)c2snc(C(N)=O)c2N)C(C(=O)NC2CCCC2)c2ccc(OC)c(OC)c2)cc1 (centres undefined) | 1 | -101 | -3 | -2 | -34 | / | /

Screening data from PubChem.
